HDAC3 inhib = HDAC3 deacetylase inhibitors, primary screen, biochemical, fluorescence, cell-free homogeneous; Histone deacetylase 3 (Homo sapiens), O15379; recombinant HDAC3, fluorogenic peptide/trypsin coupled; inhibition, % at 8.3 µM; 320,000 compounds, 0.15% hits; in the data active = inhibition above about 26%, passing the limit was not always enough
Target sequence (O15379 whole entry, looked up): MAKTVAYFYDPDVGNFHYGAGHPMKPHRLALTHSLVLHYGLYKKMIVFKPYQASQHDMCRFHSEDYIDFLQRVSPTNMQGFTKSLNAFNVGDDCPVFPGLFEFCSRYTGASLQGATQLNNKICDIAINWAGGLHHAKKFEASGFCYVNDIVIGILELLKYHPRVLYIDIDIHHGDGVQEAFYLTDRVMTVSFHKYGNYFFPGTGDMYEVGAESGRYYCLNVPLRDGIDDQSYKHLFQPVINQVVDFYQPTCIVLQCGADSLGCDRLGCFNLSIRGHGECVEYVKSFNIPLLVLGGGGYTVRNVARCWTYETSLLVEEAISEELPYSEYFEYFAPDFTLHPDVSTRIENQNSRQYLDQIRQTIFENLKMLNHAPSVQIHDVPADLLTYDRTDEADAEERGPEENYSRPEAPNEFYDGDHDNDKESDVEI
HTR2A ag = mouse Htr2a agonists via beta-arrestin recruitment, primary screen, cell-based, luminescence; CHO-K1 mHTR2A beta-arrestin complementation; percent of 30 µM serotonin response; activation, % at 7.6 µM; 360,000 compounds, 0.66% hits; AID 624169, 2012;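 active = activation above a run cutoff, the mean activation of all tested compounds plus 3 SD, cut at about 14% in these data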
LANA-H2A inh = blockers of LANA interaction with H2A/H2B – biochemical, FP readout, HTS, primary screen. Protein LANA1 (Human herpesvirus 8 type P (isolate GK18)), Q9QR71. cell-free LANA-H2A/H2B peptide, fluorescence polarization. inhibition, % (test concentration not listed). 320,000 compounds, 0.6% hits. AID 2629, 2010; in the data active = inhibition mostly above about 10%, no sharp cut-off; inactive = mostly below about 6.7%
CTSL1 counter = Fasciola hepatica cathepsin L1 inhibitors, primary screen, counter-screen for PFM18AAP inhibitor project, biochemical, QFRET, fluorogenic peptide substrate; AID 1906, 2009; recombinant F. hepatica cathepsin L1, Z-Leu-Arg-MCA fluorescence; 300,000 compounds, 0.49% hits; inhibition, % at 5.96 µM;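 active = inhibition above the mean of all tested compounds plus 3 SD, set per screening campaign, cut at about 17% in these data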
OPRM1 ag = OPRM1 agonists via beta-arrestin recruitment, confirmation, counter-screen for mouse HTR2A agonist project, cell-based, luminescence, single concentration; shares compounds with HTR2A ag; U2OS OPRM1 beta-arrestin PathHunter; DMSO 0%, DAMGO 9.3 µM 100%; activation, % at 9.3 µM; 2,300 compounds, 5.3% hits;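 active = mean activation above the mean of DMSO-only wells plus 3 SD, cut at about 0.5% in these data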
HTR2A ag conf = mouse HTR2A agonists, beta-arrestin recruitment, confirmation, cell-based, luminescence, CHO-K1 PathHunter, triplicate; 2,300 compounds, 19% hits; AID 624381, 2012; DMSO 0%, 30 µM serotonin 100%; activation, % at 7.6 µM; shares compounds with HTR2A ag;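 active = mean activation across triplicates above the hit threshold derived in the original primary screen, cut at about 15% in these data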
Hits are given with their value; 0 = inactive; - = not tested or not shown. Compounds with a hit are over-represented: about 1.7% of the library has one in this group of screens.

SMILES	HDAC3 inhib	HTR2A ag	LANA-H2A inh	CTSL1 counter	OPRM1 ag	HTR2A ag conf
CCOC(=O)c1ccc(NC(=O)CCS(=O)(=O)Cc2ccccc2)cc1	-	15.3	0	0	0	0
CC(C)(C)OC(=O)NCCc1nnc(SCc2c(Cl)cccc2Cl)o1	0	15	0	0	0	0
CCC1=C(OC(=O)N(CC)CC)N2C(=O)OC(=NCC3CC3)[C@]2(Cc2ccccc2)[C@H]2C1=CC[C@H]1C(=O)N(CC)C(=O)[C@H]12	0	18	0	0	0.9	0
O=C(CSc1nc(O)c(C2CCCCC2)c(=O)[nH]1)Nc1ccc(F)cc1	0	0	0	0	-	-
CN1CCc2c(sc3c2c(=O)n(-c2cccc(Cl)c2)c2nncn32)C1	0	23.0	0	0	0	0
COc1ccccc1N1CCN(C(=O)C(C)NC(=O)c2ccco2)CC1 (configuration not stated)	0	0	0	-	-	-
Cc1cccc(C)c1NC(=O)CNCC(=O)Nc1c(C)cccc1C	0	0	0	0	-	-
O=C(CNC(=O)c1nc[nH]c1C(=O)N1CCN(c2ccccc2)CC1)OCc1ccccc1	0	0	0	0	-	-
O=C(CCN1CCN(c2ccccc2)CC1)N/N=C/c1ccccc1OC(F)F	0	17	0	0	0	50
CC(=O)N1CCc2cc(Br)cc(S(=O)(=O)CCC(=O)N3CCN(c4ccccn4)CC3)c21	0	0	0	21	-	-
CC1CN(C(=O)CS(=O)(=O)Cc2ccc(Cl)cc2)CC(C)O1 (configuration not stated)	0	15	0	0	0	0
CCOC(=O)C1CCN(S(=O)(=O)c2c(C)n(C)c(=O)n(C)c2=O)CC1	-	21	0	0	0	0
CCOC(=O)C1=C(CS(=O)(=O)c2ccccc2)NC(=O)NC1c1ccccc1OCC (configuration not stated)	0	17.2	0	0	0	0
COc1ccc2[nH]cc(C(=O)CN3CC(C)CC(C)C3)c2c1 (configuration not stated)	0	0	0	0	-	-
CCOc1ccccc1N1CCN(Cc2ccc(Br)s2)CC1	0	47.7	0	0	0	26.3
CCCCc1cc(=O)oc2cc(OC(C)C(=O)NCc3ccccn3)c(Cl)cc12 (configuration not stated)	0	17.1	0	0	0	0
COc1ccc(Cn2cc(CN3CC(N4CCCC4)CS3(=O)=O)nn2)cc1 (configuration not stated)	-	0	-	-	-	-
COc1cc(/C=C2\CCc3ccccc3C2=O)cc(OC)c1OC	0	19	0	0	0	0
CC(=O)c1ccc(N2CCN(C(=O)c3ccccc3SCC(=O)NCc3ccco3)CC2)c(F)c1	-	0	-	-	-	-
COc1ccccc1Cn1c(=S)[nH]c2cc(C(=O)N3CC(C)CC(C)C3)ccc2c1=O (configuration not stated)	-	0	-	-	-	-
CCO[C@@H]1OC(C(=O)O)=C[C@H](c2ccc(C(F)(F)F)cc2)[C@H]1CCCO	0	0	0	0	-	-
Cc1c(C(=O)NCc2cccc(C(F)(F)F)c2)sc(=O)n1Cc1ccccc1F	-	25	-	-	0	0
CC1CCc2c(sc(Nc3nc4c(F)cccc4s3)c2C(N)=O)C1 (configuration not stated)	0	18.7	0	0	0	0
CCCCNCCCCOc1ccccc1	0	0	0	0	-	-
Cc1cc(C)n2nc(CCCCc3nc4nc(C)cc(C)n4n3)nc2n1	0	-	0	0	-	-
SMILES	HDAC3 inhib	HTR2A ag	LANA-H2A inh	CTSL1 counter	OPRM1 ag	HTR2A ag conf
COc1cc2c(c(OC)c1OC)-c1ccc(N(C)CC(OC)OC)c(=O)cc1[C@@H](NC(C)=O)CC2	0	25	0	0	0	0
CCOC(=O)c1ccc(NC(=O)c2nc[nH]c2C(=O)N[C@@H](C)CO)cc1	-	0	-	-	-	-
COC(=O)C1=C(C)NC(=O)CC1c1cccc(Cl)c1Cl (configuration not stated)	0	24	0	0	0	0
Oc1cccc(NC(=S)Nc2ccccc2)c1	0	17.5	0	0	0	0
O=C(CSc1nc2ccccc2c(=O)n1CC1CCCO1)NCC1CCCO1 (configuration not stated)	0	0	0	0	-	-
S=c1[nH]cc(-c2ccccc2)n1-c1cccc(Cl)c1	-	0	0	0	-	-

Screening data as filed in PubChem BioAssay.
